This is an account of results in PubChem BioAssay AID1026 (Columbia University Molecular Screening Center, 2008).

A word on the inhibition: it is the share of the control response that was lost under treatment.

Unmarked numbers belong to inactive results. The rule behind the calls is not given here.

Sequence of Bifunctional epoxide hydrolase 2 (Homo sapiens) (P34913 whole entry, looked up): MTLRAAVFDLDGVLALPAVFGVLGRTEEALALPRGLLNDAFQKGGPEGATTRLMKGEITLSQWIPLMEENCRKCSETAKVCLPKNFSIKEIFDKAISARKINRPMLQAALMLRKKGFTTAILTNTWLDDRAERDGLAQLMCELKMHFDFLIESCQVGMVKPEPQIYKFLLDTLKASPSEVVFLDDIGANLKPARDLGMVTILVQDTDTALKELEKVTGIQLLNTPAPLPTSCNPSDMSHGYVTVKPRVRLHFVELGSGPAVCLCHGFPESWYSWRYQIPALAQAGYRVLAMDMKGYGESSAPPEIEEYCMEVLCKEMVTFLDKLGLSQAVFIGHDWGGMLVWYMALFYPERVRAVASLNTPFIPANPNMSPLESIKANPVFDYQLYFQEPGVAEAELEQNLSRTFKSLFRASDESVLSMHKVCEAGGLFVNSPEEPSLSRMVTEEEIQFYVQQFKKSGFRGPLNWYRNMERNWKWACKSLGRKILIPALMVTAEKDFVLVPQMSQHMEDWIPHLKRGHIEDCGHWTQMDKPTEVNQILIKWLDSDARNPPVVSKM

The assay addresses Bifunctional epoxide hydrolase 2 (Homo sapiens) (UniProt P34913). In words: sEH inhibitor concentration-response potency, dose response, biochemical, human sEH, fluorescence, Infinite200 (AID 1026). Conditions: recombinant human sEH, fluorogenic substrate, at 0.2 µM, active compounds read high.
With `CCN(CCNC(=O)Nc1ccc(Cl)cc1)c1ccccc1`, the inhibition was 39.1%. For the molecule `CCc1ccc(NC(=O)Nc2ccc3c(c2)N(C)C(=O)CS3)cc1`, the inhibition was 61.2%.

With `NNC(=O)c1cccc(COc2cccc(Br)c2)c1`, the inhibition was 37.1%. With `Cc1cc2cc(CNC(=O)NC3CCCCC3)ccc2[nH]1` the figure was 60%; with `O=C(c1ccc2c(=O)n(Cc3ccc4c(c3)OCO4)c(=S)[nH]c2c1)N1CCCCC1`, 47.4%.

Regarding `O=C(/C=C/c1cc2c(cc1Br)OCO2)NCc1ccc(Cl)cc1`, the inhibition is 60.5%. With `CCOc1ccc(NC(=O)Nc2ccc(N(C)C(C)=O)cc2)cc1` the figure was 54.1%. As to `CCCCCC(=O)Nc1ccc2oc(-c3ccncc3)nc2c1`, the inhibition is 31.2%. With `O=C(N/N=C/c1cccc(O)c1)c1csc2ccccc12` the figure was 54.3%; with `Cc1cc2nc(-c3ccc(SCC(=O)N4CCN(C(=O)c5ccco5)CC4)nc3)[nH]c2cc1C`, 48%. As for `O=C(Nc1cccc(F)c1)NC1CC2CCCC(C1)N2C1CC1` (centres undefined), the figure is 58.4%; as for `O=C(NCC1CCCC(CNC(=O)N2CCc3ccccc32)C1)N1CCc2ccccc21` (centres undefined), 60.4%; as for `COc1ccc(CCN2C(=O)C3C4CC(C5C(C(=O)N/N=C\c6ccc(Cl)cc6)=NOC45)C3C2=O)cc1OC` (centres undefined), 67.1%.

As to `O=C(NC1CCCCCCC1)C1CCN(S(=O)(=O)N2CCC3(CC2)OCCO3)CC1`, the inhibition was 49.5%. With `CC(C)(C)c1ccc(C(=O)N2CCC(C(=O)NCCC3=CCCCC3)CC2)cc1` the figure was 38%; with `Cc1ccc(NC(=O)NCCCc2ccccc2)cc1`, 48.7%.

Regarding `O=C(NCc1ccc2c(c1)OCO2)C1CCC(CNS(=O)(=O)c2cccc3nsnc23)CC1` (centres undefined), the inhibition is 59.7%.

Regarding `CCCCNC(=O)CSc1nc2ccc(NC(=O)CSc3nnc(COc4ccccc4C)n3C)cc2s1`, the inhibition is 58.5%. In the case of `O=C(CCSc1ccc(Cl)cc1)NC12CC3CC(CC(C3)C1)C2`, the inhibition was 46.4%. With `CC(Cc1cccs1)NC(=O)Nc1ccc(Cl)cc1` (centres undefined) the figure was 60.6%. With `O=C(NC1CCCCCCC1)C1CCN(c2nc3ccccc3o2)CC1` the figure was 73.5%; with `C/C(=N\NC(=O)Cc1cccn1C)c1cccc2ccccc12`, 40.4%.

`CCOc1ccc(NC(=O)c2ccc(F)c(S(=O)(=O)N3CCN(c4ccccn4)CC3)c2)cc1`: the inhibition was 64.3%. With `O=C(NC1CCCCC1)NC1CC2CCC(C1)N2Cc1nnnn1Cc1ccc2c(c1)OCO2` (centres undefined) the figure was 74.2%. With `CC(c1ccccc1)N1CCn2c(nc3cc(NC(=O)NC4CCCCC4)ccc32)C1` (centres undefined) the figure was 70.1%; with `CSc1cccc(NC(=O)Nc2ccc(Cl)cc2)c1`, 59.3%.

In the case of `O=C(Nc1cccc(F)c1)NC1CCCCC1`, the inhibition is 51.9%. As for `CC(=O)NC(=S)Nc1ccc(NC(=O)COc2ccc(Cl)cc2Cl)cc1`, the figure is 44.2%. With `Cc1oc(-c2ccccc2F)nc1CN1CCC(C(=O)NCCC2=CCCCC2)CC1` the figure was 56.5%. With `O=C(Nc1ccc(Cl)c(C(F)(F)F)c1)C1CCCN(S(=O)(=O)c2cnc[nH]2)C1` (centres undefined), the inhibition was 72.5%. `COC(=O)[C@@H](NC(=O)NCc1ccccc1Cl)C(C)C`: the inhibition is 61.5%.

As for `CCN(CCCNC(=O)CCCCn1c(=O)[nH]c2ccccc2c1=O)c1ccccc1`, the inhibition is 38.1%. For the molecule `C/C(=N\NC(=O)c1cccc(S(=O)(=O)Nc2ccccc2Cl)c1)c1ccc(-n2ccnc2)cc1`, the inhibition was 56%. Regarding `COc1ccc(CCNC(=O)c2ccc3c(c2)NC(=O)C(N2CCOCC2)S3)cc1OC` (centres undefined), the inhibition is 49.2%. With `CCCCC(CC)CNC(=O)C1CCCN(S(=O)(=O)c2cnc[nH]2)C1` (centres undefined) the figure was 49.9%; with `COc1cccc(CNC(=O)C2CCC(CNS(=O)(=O)c3cccc4nsnc34)CC2)c1` (centres undefined), 50.1%. With `O=C(NC1CCCCC1)N1CCCC(c2nc(-c3cccs3)no2)C1` (centres undefined), the inhibition was 65.8%. For `COc1ccc(-c2nc3cc(NC(=O)Cc4ccc(OC)c(OC)c4)ccc3o2)cc1`, the inhibition was 52.1%.

For the molecule `CCc1c(C)nc2ncnn2c1N1CCC(C(=O)Nc2ccc(C)cc2)CC1`, the inhibition was 44.3%.
